Hits are enriched below; roughly 2.3% of the tested compounds scored in any of these assays.
YB-1 expr inh – inhibitors of YB-1 gene expression, primary screen, cell-based, fluorescence; delta delta Cp (YB-1 minus CDIP) (no concentration beside the values); U2OS, qRT-PCR YB-1 vs CDIP delta delta Cp, 16 h; active compounds read high; zero = DMSO, each unit about twofold; AID 434959, 2010; 30,000 tested, 0.37% active;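 active = delta delta Cp rounded down to an integer at or above 3, about 3 SD of DMSO wells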;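 also: higher means less YB-1 transcript or more CDIP transcript relative to DMSO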
U2OS ROS induce – ROS inducers in U2OS cancer cells, primary screen, cell-based, H2DCF-DA fluorescence; U2OS ROS induction; ROS induction (% of piperlongumine), % at 10 µM; 46,000 tested, 2% active; AID 624156, 2012; in the data active = ROS induction above about 79%, passing the limit was not always enough
Each line names hits and unclear results; the compound was inactive in the other large screens.

O=C1C(Nc2ccccc2)=CC(=O)c2ncccc21	YB-1 expr inh 3.1, U2OS ROS induce inconclusive
CC(C)NC(=O)Nc1ccc2c(c1)CC(=O)N([C@@H](C)CO)C[C@H](C)[C@@H](CN(C)C(=O)Nc1ccc(F)cc1)O2	none
O=C(c1cnn2c(C(F)(F)F)cc(-c3ccccc3)nc12)N1CCCC1	none (no result: YB-1 expr inh)
Cc1onc(-c2ccccc2Cl)c1C(=O)NCc1nc(-c2ccccc2)no1	none (no result: YB-1 expr inh)
CSC(N)=Nc1csc(C(F)(F)F)c1-c1ccccc1	none (no result: YB-1 expr inh)
COc1cc(CO)ccc1OCC(=O)Nc1ccc(C)cc1	U2OS ROS induce 122 (no result: YB-1 expr inh)
COc1ccc(OC)c(NC(=O)CSc2nc(-c3ccccc3)cs2)c1	none (no result: YB-1 expr inh)
O=C(Nc1nc2ccccc2s1)C1CC1	none (no result: YB-1 expr inh)
COc1ccc([Si](C)(C)[C@H]2[C@H](CCO)O[C@@]3(C(=O)N(Cc4ccc(N5CCOC5=O)cc4)c4ccccc43)[C@@H]2C)cc1	U2OS ROS induce 129.7
Cc1cc(C)c2c(=O)[nH]c(SCC(=O)c3cccs3)nc2n1	none (no result: YB-1 expr inh)
C[C@@H]1CN([C@H](C)CO)C(=O)c2cc(NC(=O)Nc3cccc4ccccc34)ccc2O[C@H]1CN(C)CC1CCCCC1	none (no result: YB-1 expr inh)
CCCCn1c(SCC(=O)NCc2ccccc2)nc2c(sc3ccccc32)c1=O	none (no result: YB-1 expr inh)
C[C@H](CO)N1C[C@H](C)[C@H](CN(C)C)Oc2c(NS(=O)(=O)c3ccc(F)cc3)cccc2C1=O	none
C[C@H]1CN([C@@H](C)CO)C(=O)Cc2cc(NC(=O)CCCN(C)C)ccc2O[C@@H]1CN(C)CC1CCCCC1	none
COc1cc(C2OCC3C(c4cc(OC)c5c(c4)OCO5)OCC23)cc(OC)c1OC (configuration not stated)	none
COC(=O)c1ccccc1NC(=O)Cn1cncc1-c1ccc([N+](=O)[O-])cc1	none (no result: YB-1 expr inh)
Cc1ccc(S(=O)(=O)N(C)CC(=O)Nc2cc(Cl)ccc2Oc2ccccc2)cc1	U2OS ROS induce 90 (no result: YB-1 expr inh)
C[C@H](CO)N1C[C@H](C)[C@@H](CN(C)S(=O)(=O)c2ccc(F)cc2)Oc2ccc(NS(=O)(=O)c3cccs3)cc2C1=O	none
COc1ccccc1NC(=O)c1ccc(OC(C)C(=O)O)cc1 (configuration not stated)	none (no result: YB-1 expr inh)
CCN(CC)c1cc(-c2cccs2)nc(SCC(=O)c2cccs2)c1C#N	U2OS ROS induce 220
FC(F)(F)c1cccc(Nc2ncnc3sc4c(c23)CCC4)c1	U2OS ROS induce 116 (no result: YB-1 expr inh)
COc1ccc(NC(=O)Nc2cccc3c2O[C@H](CN(C)C(=O)Nc2c(C)noc2C)[C@H](C)CN([C@H](C)CO)C3=O)cc1	YB-1 expr inh 5.9
Cc1cc(Br)ccc1NC(=O)CN(C)S(=O)(=O)c1ccc(Cl)cc1	U2OS ROS induce 135 (no result: YB-1 expr inh)
COC(=O)c1c(NC(=O)C2CC(=O)NN2Cc2ccccc2)sc2c1CCC2 (configuration not stated)	U2OS ROS induce 149.4 (no result: YB-1 expr inh)
C[C@H]1CN([C@@H](C)CO)C(=O)CCCn2nncc2CO[C@H]1CN(C)S(=O)(=O)c1ccc(C#N)cc1	none
C[C@@H]1O[C@@H](OC[C@H]2O[C@@H](Oc3ccc(O)cc3)[C@H](O)[C@@H](OC(=O)c3ccc(O)cc3)[C@@H]2O)[C@H](O)[C@H](O)[C@H]1O	none
CCCN(CCC)C(=O)Cn1nc(CC)n2c(cc3sc(C)cc32)c1=O	none (no result: YB-1 expr inh)
C[C@@H]1CCCCO[C@H](CN(C)Cc2ccc3c(c2)OCO3)[C@@H](C)CN([C@H](C)CO)C(=O)c2cc(NS(=O)(=O)c3ccc(Cl)cc3)ccc2O1	none
COc1ccc(-n2c(C)nnc2SCC(=O)Nc2cccc(C(F)(F)F)c2)cc1	none (no result: YB-1 expr inh)
C[C@@H]1CN([C@@H](C)CO)C(=O)c2cc(NC(=O)CCC(F)(F)F)ccc2O[C@@H]1CN(C)CC1CCCCC1	none
Cc1ccc(C(=O)N2CCc3ccccc32)cc1	none (no result: YB-1 expr inh)
CSC(=O)OCC1=C[C@@H]2OC(=O)C3=CO[C@@H](O[C@@H]4O[C@H](CO)[C@@H](O)[C@H](O)[C@H]4O)[C@H]1[C@@H]32	none
COc1ccc(S(=O)(=O)Nc2ccc3c(c2)CC(=O)N([C@H](C)CO)C[C@@H](C)[C@@H](CN(C)S(=O)(=O)c2c(C)noc2C)O3)cc1	U2OS ROS induce 89
C/C(=C/CCC(CO)C1CCC2(C)C3CCC4C(C)(C)C(OC5OC(CO)C(O)C(O)C5O)CCC45CC35CCC12C)COC1OC(COC2OC(CO)C(O)C(O)C2O)C(O)C(O)C1O (configuration not stated)	YB-1 expr inh 5.8
Cc1nc(NCCc2ccccc2)c2c3c(sc2n1)CCCC3	U2OS ROS induce 127 (no result: YB-1 expr inh)
CSc1ccccc1NC(=O)c1cnn2c(C(F)(F)F)cc(-c3ccco3)nc12	U2OS ROS induce 170.5
C[C@H]1CN([C@@H](C)CO)C(=O)CCCn2nncc2CO[C@@H]1CN(C)Cc1ccccc1C(F)(F)F	none
C[C@@H]1CN([C@H](C)CO)C(=O)Cc2cc(NS(=O)(=O)c3ccc(F)cc3)ccc2O[C@H]1CN(C)Cc1ccc(-c2ccccc2)cc1	none
CC(=O)c1ccc(NC(=O)CSc2ncnc3c2sc2nc4c(cc23)COC(C)(C)C4)cc1	none (no result: YB-1 expr inh)
O=C(O)CCNc1ncnc2sc3c(c12)CCCC3	none
C[C@H]1CN([C@@H](C)CO)C(=O)Cc2cc(NC(=O)Nc3ccc(F)cc3)ccc2O[C@H]1CN(C)S(=O)(=O)c1cn(C)cn1	YB-1 expr inh 8.1
C[C@@H]1CN([C@H](C)CO)C(=O)c2cc(NC(=O)Cc3ccccc3)ccc2O[C@H]1CN(C)Cc1ccc(-c2ccccc2)cc1	U2OS ROS induce 100.2
CC(C)CCNc1cc(C(C)C)c(C#N)c2nc3ccccc3n12	U2OS ROS induce 197 (no result: YB-1 expr inh)
C[C@@H]1CN([C@@H](C)CO)C(=O)Cc2cc(NC(=O)CCC(F)(F)F)ccc2O[C@@H]1CN(C)CC1CCCCC1	none
CC(C)NC(=O)Nc1ccc2c(c1)C(=O)N([C@H](C)CO)C[C@H](C)[C@H](CN(C)C)OCCCC[C@@H](C)O2	none
C[C@@H]1CN([C@H](C)CO)C(=O)c2cc(NC(=O)CCCCCC(=O)Nc3ccccc3N)ccc2O[C@@H]1CN(C)Cc1ccccc1	none
C=CCNC(=O)[C@@H]1[C@H]2C(=O)O[C@H](c3ccccc3)[C@H](c3ccccc3)N2[C@H](c2ccccc2OCCO)[C@@]12C(=O)Nc1ccc(C#CCCO)cc12	U2OS ROS induce 135.0
O=C1N(Cc2ccccc2)Cc2ccccc2[C@@H]2OC(c3ccc(OCCCO)cc3)=N[C@]12CCS(=O)(=O)c1ccccc1	U2OS ROS induce inconclusive
O=C(c1ccc(Cl)cc1)N1CCCCC1	none (no result: YB-1 expr inh)
CSc1nnc2c(n1)OC(C)Nc1ccccc1-2 (configuration not stated)	none
CCC(Sc1nnnn1-c1ccccc1)C(=O)Nc1sc2c(c1C#N)CCCC2 (configuration not stated)	U2OS ROS induce 95
Cc1ccccc1NC(=O)COc1ccc(C)c([N+](=O)[O-])c1	U2OS ROS induce 114 (no result: YB-1 expr inh)
CCc1nc2sc3c(NCCc4ccccc4)ncnc3c2c2c1CCCC2	none (no result: YB-1 expr inh)
